Experimental data: PubChem BioAssay (NCI)
Compounds without any hit were thinned out: in the full panel of roughly 83,000, 20% have a hit.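 Interpretation: 100, growth as untreated; towards 0, rising growth inhibition; 0, no net growth; 0 to -100, cell death. Compounds scoring below 10 were considered active.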 Values without a mark were called inactive. The source made the active and inactive calls.

Key:
Experiment in all cases: NCI-60 one-dose screen, 48 h (100 = growth as untreated, 0 = no growth, -100 = all killed)
Settings in all cases: 10 µM unless noted
SR leukemia = test system: SR leukemia
RPMI-8226 leukemia = test system: RPMI-8226 leukemia
OVCAR-8 ovarian = test system: OVCAR-8 ovarian
OVCAR-5 ovarian = test system: OVCAR-5 ovarian
IGROV1 ovarian = test system: IGROV1 ovarian
OVCAR-3 ovarian = test system: OVCAR-3 ovarian
HS 578T breast = test system: HS 578T breast
NCI/ADR-RES ovarian = test system: NCI/ADR-RES ovarian
MDA-MB-435 melanoma = test system: MDA-MB-435 melanoma
SW-620 colon = test system: SW-620 colon
MCF7 breast = test system: MCF7 breast
HCT-116 colon = test system: HCT-116 colon
KM12 colon = test system: KM12 colon
SK-OV-3 ovarian = test system: SK-OV-3 ovarian
T-47D breast = test system: T-47D breast
BT-549 breast = test system: BT-549 breast
HCC-2998 colon = test system: HCC-2998 colon
OVCAR-4 ovarian = test system: OVCAR-4 ovarian

Cc1cc2cn3c4ccc(O)cc4nc(N)c3c2cc1C
growth (SR leukemia): -23.5% (active)
growth (RPMI-8226 leukemia): -20.1% (active)
growth (OVCAR-8 ovarian): 5.39% (active)
growth (OVCAR-5 ovarian): 28.9%
growth (IGROV1 ovarian): 3% (active)
growth (OVCAR-3 ovarian): 16.5%
growth (HS 578T breast): -16.3% (active)
growth (NCI/ADR-RES ovarian): 9.17% (active)
growth (MDA-MB-435 melanoma): -31.2% (active)
growth (SW-620 colon): 11%
growth (MCF7 breast): -46.8% (active)
growth (HCT-116 colon): -100% (active)
growth (KM12 colon): 6.3% (active)

CC1C(=O)CCCC1=O
growth (SR leukemia): 97.6%
growth (RPMI-8226 leukemia): 101%
growth (OVCAR-8 ovarian): 107%
growth (OVCAR-5 ovarian): 104%
growth (SK-OV-3 ovarian): 108%
growth (IGROV1 ovarian): 102%
growth (NCI/ADR-RES ovarian): 113%
growth (T-47D breast): 96.1%
growth (BT-549 breast): 104%
growth (MDA-MB-435 melanoma): 105%
growth (SW-620 colon): 113%
growth (MCF7 breast): 95.8%
growth (HCT-116 colon): 113%
growth (HCC-2998 colon): 109%
growth (KM12 colon): 113%

O=C1Nc2ccccc2/C1=C/c1cn(CC(O)Cn2cc(/C=C3\C(=O)Nc4ccccc43)c3ccccc32)c2ccccc12 (centres undefined)
growth (SR leukemia): -2.94% (active)
growth (RPMI-8226 leukemia): -41.7% (active)
growth (OVCAR-8 ovarian): 1.35% (active)
growth (OVCAR-4 ovarian): -51.7% (active)
growth (SK-OV-3 ovarian): -38.2% (active)
growth (IGROV1 ovarian): -67.4% (active)
growth (OVCAR-3 ovarian): -85.1% (active)
growth (HS 578T breast): -22.3% (active)
growth (NCI/ADR-RES ovarian): 31.8%
growth (T-47D breast): -46.1% (active)
growth (BT-549 breast): -55.3% (active)
growth (MDA-MB-435 melanoma): -87.6% (active)
growth (SW-620 colon): -60.4% (active)
growth (MCF7 breast): -67.5% (active)
growth (HCT-116 colon): -64.2% (active)
growth (HCC-2998 colon): -16.9% (active)
growth (KM12 colon): -80.9% (active)

Oc1ccc(N=Nc2ccc(N=Nc3ccccc3)cc2)cc1
growth (SR leukemia): 43.1%
growth (RPMI-8226 leukemia): 24.8%
growth (OVCAR-8 ovarian): 23.1%
growth (OVCAR-4 ovarian): 76%
growth (SK-OV-3 ovarian): 42.6%
growth (IGROV1 ovarian): 53.6%
growth (OVCAR-3 ovarian): 18.3%
growth (HS 578T breast): 91.8%
growth (NCI/ADR-RES ovarian): 43.4%
growth (T-47D breast): 16.4%
growth (BT-549 breast): 49%
growth (MDA-MB-435 melanoma): 19.6%
growth (SW-620 colon): 44.7%
growth (MCF7 breast): 22.8%
growth (HCT-116 colon): 33.3%
growth (HCC-2998 colon): 17.2%
growth (KM12 colon): 27.8%

CC1(C)NCCC[C@]2(C)[C@H]3CC=C4[C@@H]5C[C@](C)(COC(=O)c6ccccc6C(=O)O)CC[C@]5(C)CC[C@@]4(C)[C@]3(C)CC[C@@H]12
growth (SR leukemia): 25.2%
growth (RPMI-8226 leukemia): 19.2%
growth (OVCAR-8 ovarian): 83.7%
growth (OVCAR-5 ovarian): 88.8%
growth (OVCAR-4 ovarian): 51.3%
growth (IGROV1 ovarian): 59.2%
growth (OVCAR-3 ovarian): 60%
growth (HS 578T breast): 63%
growth (NCI/ADR-RES ovarian): 78.2%
growth (BT-549 breast): 72.4%
growth (MDA-MB-435 melanoma): 62.4%
growth (SW-620 colon): 67.2%
growth (MCF7 breast): 41.1%
growth (HCT-116 colon): 16.5%
growth (HCC-2998 colon): 73.4%
growth (KM12 colon): 55.2%

CC1=C[C@@H]2c3c(c(O)c(O)c4oc5cc(O)cc(O)c5c(=O)c34)[C@@H](c3cc(O)c(O)c4oc5cc(O)cc(O)c5c(=O)c34)[C@@H]2C(C)(C)C1
growth (SR leukemia): 4.52% (active)
growth (RPMI-8226 leukemia): -4.75% (active)
growth (OVCAR-8 ovarian): 7.34% (active)
growth (OVCAR-5 ovarian): 19.6%
growth (OVCAR-4 ovarian): 22.3%
growth (IGROV1 ovarian): 12.9%
growth (OVCAR-3 ovarian): -10.4% (active)
growth (HS 578T breast): 8.08% (active)
growth (NCI/ADR-RES ovarian): 68.8%
growth (BT-549 breast): 12.1%
growth (MDA-MB-435 melanoma): -42.1% (active)
growth (SW-620 colon): -50.9% (active)
growth (MCF7 breast): -44.8% (active)
growth (HCT-116 colon): -78.8% (active)
growth (HCC-2998 colon): -34.5% (active)
growth (KM12 colon): -55.2% (active)

Cc1ccc2c(c1)C(=O)CCS2
growth (SR leukemia): 118%
growth (RPMI-8226 leukemia): 100%
growth (OVCAR-8 ovarian): 100%
growth (OVCAR-5 ovarian): 97.5%
growth (SK-OV-3 ovarian): 95%
growth (IGROV1 ovarian): 104%
growth (OVCAR-3 ovarian): 115%
growth (NCI/ADR-RES ovarian): 111%
growth (T-47D breast): 106%
growth (MDA-MB-435 melanoma): 104%
growth (SW-620 colon): 97.1%
growth (MCF7 breast): 93.3%
growth (HCT-116 colon): 103%
growth (HCC-2998 colon): 99.6%
growth (KM12 colon): 108%

CCCCCCCCCCCCCCCCNC(=S)N/N=C/c1ccc(O)cc1O
growth (SR leukemia): 41.2%
growth (RPMI-8226 leukemia): 59.7%
growth (OVCAR-8 ovarian): 56.2%
growth (OVCAR-4 ovarian): 66.9%
growth (SK-OV-3 ovarian): 87.7%
growth (IGROV1 ovarian): 55.2%
growth (OVCAR-3 ovarian): 73.1%
growth (HS 578T breast): 97.6%
growth (NCI/ADR-RES ovarian): 69.9%
growth (T-47D breast): 89.6%
growth (BT-549 breast): 83.5%
growth (MDA-MB-435 melanoma): 75.2%
growth (SW-620 colon): 66.7%
growth (MCF7 breast): 79.1%
growth (HCT-116 colon): 51.8%
growth (HCC-2998 colon): 86.9%
growth (KM12 colon): 71.8%

O=C1/C(=C/c2ccc(Cl)cc2)CCC/C1=C\c1ccc(Cl)cc1
growth (SR leukemia): 48.7%
growth (RPMI-8226 leukemia): -0.252% (active)
growth (OVCAR-8 ovarian): 68.9%
growth (OVCAR-5 ovarian): 96.7%
growth (SK-OV-3 ovarian): 88%
growth (IGROV1 ovarian): 62.6%
growth (OVCAR-3 ovarian): 55.8%
growth (NCI/ADR-RES ovarian): 87.2%
growth (T-47D breast): 79.6%
growth (BT-549 breast): 97%
growth (MDA-MB-435 melanoma): 15.9%
growth (SW-620 colon): 30.6%
growth (MCF7 breast): 17.3%
growth (HCC-2998 colon): 28.6%
growth (KM12 colon): 18.7%

CCCCCCCCc1ccc(CCC(N)(CO)CO)cc1
growth (SR leukemia): -32.8% (active)
growth (RPMI-8226 leukemia): -23.2% (active)
growth (OVCAR-8 ovarian): -68.6% (active)
growth (OVCAR-5 ovarian): 56.8%
growth (SK-OV-3 ovarian): 83.6%
growth (IGROV1 ovarian): -37.9% (active)
growth (OVCAR-3 ovarian): -47.9% (active)
growth (NCI/ADR-RES ovarian): 9.65% (active)
growth (T-47D breast): 34%
growth (BT-549 breast): 73.5%
growth (MDA-MB-435 melanoma): -43.6% (active)
growth (SW-620 colon): -83.8% (active)
growth (MCF7 breast): -69% (active)
growth (HCT-116 colon): -69.8% (active)
growth (HCC-2998 colon): -85.6% (active)
growth (KM12 colon): -66.5% (active)

Nc1nc(-c2cccc(Br)c2)cc(-c2cc3ccccc3oc2=O)n1
growth (SR leukemia): 89.6%
growth (RPMI-8226 leukemia): 98.7%
growth (OVCAR-8 ovarian): 97.2%
growth (OVCAR-5 ovarian): 106%
growth (SK-OV-3 ovarian): 97.8%
growth (IGROV1 ovarian): 67.2%
growth (HS 578T breast): 87.3%
growth (NCI/ADR-RES ovarian): 105%
growth (T-47D breast): 83.2%
growth (MDA-MB-435 melanoma): 117%
growth (SW-620 colon): 105%
growth (MCF7 breast): 57.6%
growth (HCT-116 colon): 85.5%
growth (KM12 colon): 99.2%

Cc1cc2cn3c4ccc(O)cc4[nH]c(=O)c3c2cc1C
growth (SR leukemia): -16.1% (active)
growth (RPMI-8226 leukemia): -37% (active)
growth (OVCAR-8 ovarian): -13.2% (active)
growth (OVCAR-5 ovarian): 32.6%
growth (IGROV1 ovarian): -1.79% (active)
growth (HS 578T breast): -31.8% (active)
growth (NCI/ADR-RES ovarian): 3.46% (active)
growth (MDA-MB-435 melanoma): 0.693% (active)
growth (SW-620 colon): -100% (active)
growth (MCF7 breast): -57.2% (active)
growth (HCT-116 colon): -100% (active)
growth (HCC-2998 colon): 24.1%
growth (KM12 colon): -36.9% (active)

Nc1nc2cc(O)ccc2n2cc3c(F)cccc3c12
growth (SR leukemia): 10.8%
growth (RPMI-8226 leukemia): 53.7%
growth (OVCAR-8 ovarian): 26.5%
growth (OVCAR-5 ovarian): 38.7%
growth (OVCAR-4 ovarian): -4.95% (active)
growth (IGROV1 ovarian): 18.4%
growth (OVCAR-3 ovarian): 30%
growth (HS 578T breast): -21.4% (active)
growth (NCI/ADR-RES ovarian): 15.8%
growth (MDA-MB-435 melanoma): -8.3% (active)
growth (SW-620 colon): 17.5%
growth (MCF7 breast): -7.71% (active)
growth (HCC-2998 colon): 58.5%
growth (KM12 colon): 35.3%

CC(C)OC(=O)[C@H](C)N[P@@](=O)(OC[C@@]1(C)O[C@@H](n2cc(F)c(N)nc2=O)C[C@@H]1O[P@](=O)(N[C@@H](C)C(=O)OC(C)C)Oc1ccccc1)Oc1ccccc1
growth (SR leukemia): 124%
growth (RPMI-8226 leukemia): 105%
growth (OVCAR-8 ovarian): 79.4%
growth (OVCAR-5 ovarian): 110%
growth (OVCAR-4 ovarian): 112%
growth (IGROV1 ovarian): 94.4%
growth (OVCAR-3 ovarian): 102%
growth (HS 578T breast): 85.6%
growth (NCI/ADR-RES ovarian): 103%
growth (BT-549 breast): 75.9%
growth (MDA-MB-435 melanoma): 86.6%
growth (SW-620 colon): 61.1%
growth (MCF7 breast): 50.3%
growth (HCT-116 colon): 88.2%
growth (HCC-2998 colon): 46.7%
growth (KM12 colon): 76%
